High-throughput results deposited in PubChem by Broad Institute.
C diff growth – inhibitors of Clostridium difficile growth; Clostridium difficile clinical isolate growth, OD600, 24 h; active compounds read low; growth activity, negative = inhibition, % at 16 µg/mL (by protocol); hit rate 0.25% among 86,000;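 active means mean growth activity at or below -80% and every replicate also at or below -80%; inconclusive means mean at or below -80% but some replicate above -80%; inactive means mean growth activity above -80%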;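 further: 0% = DMSO wells and -100% = levofloxacin 16 µg/mL wells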
T cruzi growth-1 – inhibitors of T. cruzi proliferation. inhibition, % at 8.34 µM. T. cruzi beta-gal in NIH3T3, GalScreen luminescence, 90 h. hit rate 5.9% among 77,000;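 active means mean inhibition above about 93%, with at least 55% of replicates each passing it, limit read from the data, passing the limit was not always enough; inconclusive means only one of those two conditions holds; inactive means neither condition holds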
Pf Dd2 growth – P. falciparum Dd2 growth inhibition. SYBR Green, 72 h; active compounds read low. activity change, % at 10 µM. hit rate 2.3% among 94,000. AID 1159554; in the data active means activity change below about -80%; inconclusive means no clear call, values can overlap the other calls
T cruzi growth-2 – inhibitors of T. cruzi proliferation | AID 651739 | shares compounds with T cruzi growth-1 | T. cruzi beta-gal in NIH3T3, GalScreen luminescence, 90 h | hit rate 72% among 5,600 | inhibition, % at 8.35 µM;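 active means mean replicate inhibition above about 95% and at least 55% of replicates individually reaching it, limit read from the data; inconclusive means only one of the two criteria is met; inactive means neither criterion is met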
T cruzi growth-3 – inhibitors of T. cruzi proliferation; shares compounds with T cruzi growth-1; T. cruzi beta-gal in NIH3T3, GalScreen luminescence, 90 h; inhibition, % at 2.09 µM; hit rate 21% among 5,600;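 active means mean inhibition above about 95%, with at least 55% of replicates also reaching it, limit read from the data; inconclusive means meets just one of the two conditions; inactive means meets neither condition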;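 further: plate controls were neutral control median for no effect and positive control median for full effect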
NIH3T3 tox – cytotoxicity in mouse NIH/3T3 fibroblasts | shares compounds with T cruzi growth-1 | NIH/3T3 viability, CellTiter-Glo ATP luminescence, 90 h | cytotoxicity (signal decrease), % at 8.35 µM | hit rate 14% among 5,600;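 active means mean signal decrease across replicates above about 35% based on untreated-well scatter, with enough replicates individually passing, limit read from the data; inconclusive means no rule stated though some were filed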;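 further: 0% = median of neutral control wells and 100% = median of positive control wells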
3T3 cytotox 2 – NIH/3T3 (mouse) viability loss. inhibition, % at 24.9 µM. shares compounds with T cruzi growth-1. hit rate 56% among 5,600. NIH/3T3 viability, CellTiter-Glo ATP luminescence, 90 h;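 active means mean loss of cell viability signal at or above a set limit, and enough replicates individually reaching it; inconclusive means meets only the mean limit or only the replicate share; inactive means meets neither condition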;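 further: 0% = median of neutral control wells and 100% = median of positive control wells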
* marks the source's active call; other numbers are inactive results; u = inconclusive; x = no result shown. Rows were chosen to be rich in hits. Some 6.7% of all compounds tested hit in one or more screens of this group.

SMILES	C diff growth	T cruzi growth-1	Pf Dd2 growth	T cruzi growth-2	T cruzi growth-3	NIH3T3 tox	3T3 cytotox 2
COc1ccccc1S(=O)(=O)N(C)C[C@H]1Oc2ncc(-c3ccc(C)cc3)cc2C(=O)N([C@@H](C)CO)C[C@@H]1C	15.2	110.6*	-50.8	102.6*	61.1	25.0	41.9*
CO[C@H](CN(C)C(=O)c1ccccc1F)[C@@H](C)CN([C@@H](C)CO)S(=O)(=O)c1ccccc1	x	10.4	21.5	x	x	x	x
Cc1ccc(-c2ccc3c(c2)O[C@H](CN(C)C(=O)Nc2ccc(F)cc2)[C@H](C)CN([C@H](C)CO)S3(=O)=O)cc1	-5.3	121.7*	-52.5	109.8*	80.0	5.1	66.5*
C[C@@H]1CN([C@@H](C)CO)C(=O)c2cc(NS(=O)(=O)c3ccc(Cl)cc3)ccc2O[C@@H](C)CCCCO[C@H]1CN(C)Cc1ccccc1	2.4	108.7*	-38.5	109.0*	107.0*	17.0	88.0*
COc1ccc(NC(=O)N2C[C@@H](O)COC[C@@H]3O[C@@H](CC(=O)NCc4ccccc4OC)CC[C@H]32)cc1	x	28.0	-13.4	x	x	x	x
C[C@@H]1CCCCO[C@@H](CN(C)C(=O)Nc2ccccc2)[C@@H](C)CN([C@H](C)CO)C(=O)c2cc(NC(=O)Nc3ccc(C(F)(F)F)cc3)ccc2O1	-2.4	x	28.9	x	x	x	x
CC=Cc1ccc2n(c1=O)C[C@H]1[C@H](CO)[C@@H](C(=O)NCCC)[C@@H]2N1CC1CCOCC1 (mixture of isomers)	-2.7	-12.2	14.7	x	x	x	x
COc1ccc2c3c([nH]c2c1)[C@@H](CO)N(Cc1nccs1)CC31CCN(C(=O)C2CCOCC2)CC1	2.5	x	6.7	x	x	x	x
N#C[C@@H]1[C@@H](c2ccc(C3=CCCC3)cc2)[C@H](CO)N1C(=O)c1cccc(F)c1	11.2	61.5	10.5	x	x	x	x
OC[C@@H]1Nc2ccc(C#Cc3ccc(F)cc3)cc2[C@H]2[C@@H]1CCN2Cc1nccs1	x	104.1*	-29.6	98.4*	105.3*	36.8*	104.6*
O=C(Nc1ccccc1)N1CCCCN2[C@H](CO)[C@H](c3ccc(-c4ccccc4F)cc3)[C@@H]2C1	-1.5	100.9*	14.9	111.0*	60.5	-20.0	16.5
C[C@@H]1CN([C@@H](C)CO)C(=O)c2cc(NC(=O)C3CCCCC3)ccc2O[C@@H](C)CCCCO[C@H]1CN(C)C(=O)Nc1cccc2ccccc12	-4.2	70.1	-78.0	x	x	x	x
O=C(c1ccc(F)cc1)N1CC[C@@H]2[C@H]1c1cc(-c3ccccc3F)ccc1N[C@@H]2CO	2.7	99.5*	-75.8	95.3*	70.0	9.9	102.7*
CC(=O)NC[C@H]1[C@H](c2ccc(C3=CCCC3)cc2)[C@H](CO)N1C(=O)NC(C)C	-5.5	-20.6	-4.4	x	x	x	x
COc1cccc(C#Cc2ccc3c(c2)O[C@@H](CN(C)C(=O)c2ccccn2)[C@@H](C)CN([C@H](C)CO)S3(=O)=O)c1	-3.5	u	-72.6	x	x	x	x
O=C(NC[C@@H]1CC[C@@H]2[C@@H](CN2Cc2ccccc2F)O1)C1CC1	1.1	x	31.1	x	x	x	x
C[C@@H]1CN([C@H](C)CO)C(=O)c2c(c3ccccc3n2C)-c2ccccc2CO[C@@H]1CN(C)Cc1ccc2c(c1)OCO2	29.6	x	-58.9	x	x	x	x
COc1ccc(C#Cc2ccc([C@H]3[C@@H](CO)N4CCCCN(C(=O)c5ccncc5)C[C@@H]34)cc2)cc1	-19.6	116.4*	5.9	103.6*	63.6	22.6	26.0
COc1ccc2c3c([nH]c2c1)[C@H](CO)N(Cc1ccccn1)CC31CN(C(C)=O)C1	0.9	x	11.6	x	x	x	x
CCC(=O)N(C)C[C@H]1Oc2ncc(-c3ccc(F)cc3)cc2C(=O)N([C@@H](C)CO)C[C@@H]1C	-7.4	4.1	44.7	x	x	x	x
CCC(=O)NC[C@H]1[C@@H](c2ccc(-c3ccccc3)cc2)[C@H](CO)N1C(=O)C1CC1	-2.0	98.0*	2.0	-19.0	-22.4	-9.5	7.9
C[C@@H]1CN([C@H](C)CO)C(=O)c2cc(NC(=O)Nc3ccc4c(c3)OCO4)ccc2O[C@@H](C)CCCCO[C@@H]1CN(C)S(=O)(=O)c1cn(C)cn1	1.3	25.9	7.6	x	x	x	x
C[C@H]1CN([C@@H](C)CO)C(=O)c2cc(/C=C/c3ccccc3)cnc2O[C@H]1CN(C)Cc1ccccc1	9.3	61.9	-21.9	x	x	x	x
CC(C)C#Cc1ccc2c(c1)O[C@@H](CN(C)Cc1ccncc1)[C@H](C)CN([C@H](C)CO)S2(=O)=O	19.5	119.1*	-71.5	105.8*	101.7*	63.3*	104.4*
O=C(Nc1ccc(F)cc1)N[C@H]1CC[C@H](CCNS(=O)(=O)c2ccccc2F)O[C@@H]1CO	0.9	x	x	x	x	x	x
SMILES	C diff growth	T cruzi growth-1	Pf Dd2 growth	T cruzi growth-2	T cruzi growth-3	NIH3T3 tox	3T3 cytotox 2
C[C@H](CO)N1C[C@H](C)[C@H](CN(C)Cc2ccncc2)OCCCC[C@H](C)Oc2ccc(NC(=O)Cc3ccccc3)cc2C1=O	-5.9	103.2*	-1.5	96.0*	82.3	7.5	7.5
COc1cccc(-c2ccc3c(c2)O[C@H](CN(C)C(=O)C2CC2)[C@H](C)CN([C@@H](C)CO)S3(=O)=O)c1	x	101.5*	9.9	82.4	42.7	18.0	68.5*
C[C@@H]1CN([C@H](C)CO)C(=O)Cc2cc(NC(=O)Nc3ccccc3)ccc2O[C@@H]1CN(C)S(=O)(=O)c1ccc(Cl)cc1	18.7	81.9	-12.5	x	x	x	x
CC(C)CC#Cc1ccc2c(c1)O[C@@H](CN(C)S(=O)(=O)c1cccc(F)c1)[C@@H](C)CN([C@@H](C)CO)S2(=O)=O	-1.0	120.9*	-24.1	90.6	112.1*	25.9	105.0*
COc1ccccc1CNC(=O)C[C@H]1CC[C@H]2[C@H](COc3ccc(NC(=O)Nc4ccc(F)c(F)c4)cc3C(=O)N2C)O1	1.3	36.4	-7.7	x	x	x	x
N#C[C@H]1[C@H](c2ccc(-c3ccccc3)cc2)[C@H](CO)N1C(=O)Cc1ccncc1	3.5	102.2*	-80.0	109.8*	40.1	-4.4	u
C[C@H](O)C#Cc1ccc([C@H]2[C@@H](CO)N3CCCCN(C(=O)c4ccncc4)C[C@H]23)cc1	-3.8	24.0	18.9	x	x	x	x
C[C@@H]1CN([C@H](C)CO)C(=O)c2cc(NC(=O)NC3CCCCC3)ccc2O[C@@H](C)CCCCO[C@@H]1CN(C)S(=O)(=O)c1cn(C)cn1	-5.7	52.3	-11.1	x	x	x	x
Cc1ccc(S(=O)(=O)N[C@H]2CC[C@@H](CCn3cc(-c4cccc(F)c4)nn3)O[C@@H]2CO)cc1	-4.5	-14.1	3.1	x	x	x	x
CC(C)C(=O)Nc1ccc2c(c1)C(=O)N(C)[C@@H]1CC[C@H](CC(=O)NC3CCCC3)O[C@@H]1CO2	-3.2	-33.8	9.0	x	x	x	x
COc1ccc(-c2ccc3c(c2)[C@@H]2[C@@H](CCN2C(=O)CN2CCOCC2)[C@@H](CO)N3)cc1	-19.2	60.0	-12.3	x	x	x	x
COc1ccc(-c2ccc([C@H]3[C@H](C#N)N(C(=O)c4cccnc4)[C@H]3CO)cc2)cc1	-3.4	106.9*	-90.8*	108.3*	34.4	-2.7	30.8*
